Reference: the supplement of paper PMC3334620
Over roughly 33,000 sequences, “E-score (-0.5 to 0.5)” has its median near -0.012; the highest 2% begin near 0.27. The sample holds the highest values, similar sequences and a random draw of the others, so the mix is not that of the screen.

Each sequence was assayed against T1, Vhr1 (UniProt P40522) (assay: PBM E-score (8-mer binding enrichment) (E-score (-0.5 to 0.5)); higher = stronger / more preferred TF binding). Details: protein concentration: 200 nM; construct: GST-full length.
T1 sequence: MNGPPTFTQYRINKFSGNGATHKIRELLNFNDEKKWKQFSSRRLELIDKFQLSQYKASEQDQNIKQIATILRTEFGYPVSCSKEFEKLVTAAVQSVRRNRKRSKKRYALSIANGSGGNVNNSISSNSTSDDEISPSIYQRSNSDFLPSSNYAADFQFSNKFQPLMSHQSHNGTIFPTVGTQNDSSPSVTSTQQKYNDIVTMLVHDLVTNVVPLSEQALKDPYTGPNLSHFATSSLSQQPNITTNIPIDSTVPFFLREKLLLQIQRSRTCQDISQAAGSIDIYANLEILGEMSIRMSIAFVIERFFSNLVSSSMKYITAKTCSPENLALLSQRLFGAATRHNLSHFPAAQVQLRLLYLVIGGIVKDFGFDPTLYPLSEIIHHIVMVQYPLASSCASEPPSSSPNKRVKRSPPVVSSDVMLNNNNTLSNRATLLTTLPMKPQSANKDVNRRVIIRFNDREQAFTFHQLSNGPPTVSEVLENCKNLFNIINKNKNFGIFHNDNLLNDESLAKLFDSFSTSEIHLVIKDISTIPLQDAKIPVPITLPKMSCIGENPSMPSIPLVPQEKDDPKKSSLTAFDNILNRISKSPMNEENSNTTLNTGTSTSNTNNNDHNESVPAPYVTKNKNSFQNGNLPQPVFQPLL
Protocol: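 Universal 'all 10-mer' protein binding microarrays (Agilent AMADID 015681) probed with GST-tagged S. cerevisiae TFs (full-length or DBD) made by in vitro transcription/translation (PURExpress), about 100-200 nM. Bound TF was detected with fluorescent anti-GST. Each ungapped 8-mer (which stands for itself and its reverse complement) is scored by the PBM enrichment score (E-score), a modified Wilcoxon-Mann-Whitney statistic from -0.5 to +0.5, computed with the Universal PBM Analysis Suite. Scale: above 0.35 generally sequence-specific binding.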

Sequence	PBM E-score
ACTACTAT	0.325
ACTATAGC	0.00988
GTGACTAA	0.428
CGTAGTCC	-0.0429
ACGAATCA	0.336
CCCGCCCA	0.301
ACGCAGTC	0.169
ACACCTGC	0.0726
AGCGACTG	0.194
ATCATGCA	0.192
GATTCCGA	0.287
ACAGGGTC	0.133
CAAGACTA	-0.0514
CACGACTG	0.178
ACAAGTGA	-0.154
ACTAGAGT	0.0036
CATATCGA	0.292
TCATGCGA	0.285
ACCGTTGC	-0.0641
AGCTGCGG	-0.115
CCTTGACC	-0.111
ATTGTTCC	0.127
TCGACTAA	0.207
AGCCCGAC	0.0296
CGACTCTA	0.225

Sequence	PBM E-score
ATAAGGGA	-0.137
ATGTGTCG	0.29
AGAAGATA	-0.193
GAGTCCGC	0.224
CTTAAGTA	-0.199
AGCAACTG	0.00583
AGAGTCTC	0.191
CGGAGTGC	0.139
AGACACCG	0.21
CGGAATAA	-0.0766
CAGACTGC	0.00779
ATGGAGTA	0.185
TGGTCCAA	-0.0804
CGAGACTC	0.309
ATCTGATA	0.0202
ACTCCCAA	0.112
CCGAATGA	0.166
ATTTTATC	-0.13
GTGATTCA	0.408
CAAACAGG	0.0517
TCAGTCAA	0.114
GCTAGCCA	-0.17
CATCATGA	0.276
GACCCTAA	-0.109
TACTCGGA	0.126

Sequence	PBM E-score
CCATCATC	0.138
CCGCAGTA	0.0424
ACTCAGTC	0.314
CCTGAATC	0.0923
TAAGTACA	-0.0281
ATCTTAGG	-0.132
GTTGATTA	0.239
CTCACGCC	0.239
AGTCACTA	0.366
GCACTCAC	-0.0104
CGTCTCCA	0.149
ACCCGCGC	0.342
ACCAGCGT	0.0656
AGCTAGGA	0.117
TCTCACAA	0.0793
ACATATCA	0.281
AAGTAGAC	-0.0556
GAGTGTGA	0.278
CATTCGCA	-0.0683
GCTCATCA	0.109
CGAATCCC	0.00269
ATCATATG	0.174
ACCATGTG	0.295
CGTGGTGA	-0.158
ACACTCCC	0.0331

Sequence	PBM E-score
AAGACTCT	0.209
AAATAACG	-0.00647
AGTCGCCA	0.233
GATGATCC	0.0747
GGAGTCGA	0.122
ACGCCTTG	-0.0936
AGTTACAT	-0.043
CGTGTCAG	0.037
GGTGCTGA	0.042
ACGAGTAG	0.0242
ATGCCTGA	0.0818
CAAAAGGA	-0.2
AAGTCGCC	-0.0133
ATTACTCA	0.29
GGATCAAC	-0.0769
ACCTCGCA	-0.0858
AATTGACT	0.149
GTATATAC	0.0568
AAGTTTGT	-0.034
CTATCATA	0.164
GCCGCGGC	0.237
ACCCCACC	0.385
GCAATGGA	-0.128
CGAGCGAG	0.262
ACCGCGCC	-0.0598

Sequence	PBM E-score
AGATTCAA	-0.133
AATTCGGA	0.0232
ACTACCAC	0.175
ACCACCCC	0.112
AGCGGTCG	-0.301
CATAATCA	0.308
ACTCATCT	0.199
GTTCATTA	-0.0167
AATGAATC	0.23
ACGCTCCC	-0.108
CGATGGGC	0.297
GCAGAACA	0.091
CTCACGCA	0.29
ACTCAGTG	0.245
GGTGCAAC	-0.183
GACTAACA	0.354
CAAAGAGA	-0.299
CATCGATC	0.016
AGGACGCG	-0.226
AGGGGCGA	0.113
CGTACTCA	0.283
AGCATCAG	0.0568
ACACAGCA	0.286
GGCCAAAC	-0.155
GTCCGGAC	0.273

Sequence	PBM E-score
CATGCATC	0.28
ATGATTTC	0.249
ACAGGTCC	-0.195
ACACACCC	0.198
AGACTCAC	0.399
GACTCGGA	0.278
CTTAAGCC	-0.234
ACTAGTCA	0.292
ACTCACTC	0.254
ACTCATAT	0.229
AATGACGA	-0.0492
ACCTGACG	-0.0943
AATCCATT	0.113
AGGCTTCC	-0.119
ACGACTGA	0.123
CTCAGTCA	0.362
GACACATA	0.197
GTGAATAA	0.16
GAGTTAGA	-0.0441
GTTTGTGA	-0.0971
AAACGACA	0.138
AAACCATA	0.0822
GGACTACA	0.146
AATATATT	0.284
ACACACGC	0.183

Sequence	PBM E-score
ACACCCAT	0.191
ATTAACTG	0.224
GACTCGCC	0.276
GACCCGCA	0.109
GACCCAAA	0.0473
ATAAAACA	-0.125
GTTGATAA	0.109
CCCCCTCG	-0.242
CCTGAGGC	-0.096
CATACTCC	0.125
CCATTCGA	-0.172
CCGCTAGC	-0.266
CACCCACG	0.249
CCTTTGCC	-0.17
CCGACTCA	0.417
GAATCAAA	-0.0259
ATAGTTGA	0.0409
CACCCACA	0.241
ATGACTAG	0.369
ATGATATG	0.315
CCATGCGA	0.0318
TACCAAGA	0.0906
